Results taken from PubChem BioAssay AID1159577 (Broad Institute, 2015).
Among all 1,300 compounds or so, about 240 (18%) were called active. Not shown: some 8% with an inconclusive outcome. How the calls were made is not given here. The list is a sample of the results. Measured potencies and affinities stand elsewhere.

test: toxicity to human hepatoma HepG2 cells – cell-based, cherry-picked samples, cytotoxicity control, dose response (AID 1159577); settings: HepG2 cytotoxicity counterscreen, plate reader; series mostly up to 19.5 µM

SMILES | outcome
C[C@@H]1CN([C@@H](C)CO)C(=O)c2cccc(NC(=O)c3nc4ccccc4s3)c2O[C@H]1CN(C)C(=O)Nc1ccc2c(c1)OCO2 | inactive
CCNC(=O)c1cc2c(c(-c3cccc(-c4cc5ccccc5o4)c3)n1)[C@@H](CCO)N(C(=O)NC(C)C)C2 | inactive
CC(C)(C)[S@](=O)N1Cc2cc(C(=O)NCCN3CCCCC3)nc(-c3cccc(-c4ccc(C#N)cc4)c3)c2[C@@H]1CCO | inactive
COc1ccccc1S(=O)(=O)N(C)C[C@@H]1Oc2cc(/C=C/c3ccccc3)ccc2S(=O)(=O)N([C@H](C)CO)C[C@H]1C | inactive
O=C(c1ccccc1F)N1CC(=O)N2[C@H](CO)[C@H](c3ccc(-c4cccnc4)cc3)[C@H]2C1 | inactive
C[C@@H]1CN([C@@H](C)CO)C(=O)c2cccc(NC(=O)c3nc4ccccc4s3)c2O[C@H]1CN(C)C(=O)Nc1ccc(C(F)(F)F)cc1 | inactive
CCCNC(=O)N1[C@H](C#N)[C@H](c2ccc(-c3cccnc3)cc2)[C@H]1CO | inactive
COc1ccc2c3c([nH]c2c1)[C@@H](CO)N(Cc1ccccc1)CC31CCN(C(=O)c2cccnc2)CC1 | inactive
CS(=O)(=O)N1[C@H](C#N)[C@H](c2ccccc2-c2ccccc2)[C@H]1CO | inactive
Cc1ccc(S(=O)(=O)N(C)C[C@H]2Oc3ccc(NC(=O)c4ccncc4)cc3C(=O)N([C@@H](C)CO)C[C@@H]2C)cc1 | inactive
CO[C@H]1CN(C)C(=O)c2cc(NC(C)=O)ccc2OC[C@H](C)N(Cc2ccncc2)C[C@@H]1C | inactive
N#Cc1ccc(-c2ccc(C3[C@@H]4CN(C(=O)C5CC5)C[C@H]3N4)cc2)cc1 (some centres undefined) | inactive
C[C@H]1CN([C@@H](C)CO)C(=O)c2ccccc2-c2ccccc2CO[C@@H]1CN(C)C(=O)Nc1ccc(-c2ccccc2)cc1 | inactive
COc1ccc2c3c([nH]c2c1)[C@@H](CO)N(Cc1ccccc1F)CC31CCN(C(=O)C2CCOCC2)CC1 | inactive
Cc1ccc(S(=O)(=O)N(C)C[C@@H]2OCc3ccccc3-c3c(n(C)c4ccccc34)C(=O)N([C@H](C)CO)C[C@@H]2C)cc1 | inactive
Cc1ccccc1S(=O)(=O)N(C)C[C@@H]1OCc2ccccc2-c2c(n(C)c3ccccc23)C(=O)N([C@@H](C)CO)C[C@@H]1C | inactive
COCC(=O)N1CC2(C1)CN(Cc1ccccc1F)[C@H](CO)c1[nH]c3cc(OC)ccc3c12 | inactive
CN(C)CC(=O)Nc1ccc2c(c1)[C@@H]1C[C@H](CC(=O)N3CCOCC3)O[C@@H](CO)[C@@H]1O2 | inactive
N#Cc1ccc(-c2ccc([C@@H]3[C@@H]4CN(S(=O)(=O)Cc5ccccc5)C[C@H]3N4)cc2)cc1 | inactive
N#Cc1ccc(-c2ccc([C@@H]3[C@@H]4CN(Cc5cocn5)C[C@H]3N4)cc2)cc1 | inactive
N#Cc1ccc(-c2ccc([C@@H]3[C@@H](CO)N4C(=O)CN(C(=O)C5CCC5)C[C@@H]34)cc2)cc1 | inactive
CCCC#Cc1ccc2c(c1)O[C@H](CN(C)C(=O)c1ccccc1F)[C@@H](C)CN([C@H](C)CO)S2(=O)=O | inactive
C/C=C/c1ccc2c(c1)[C@@H]1[C@@H](CCN1S(=O)(=O)c1ccccc1C)[C@H](CO)N2 | inactive

SMILES | outcome
COc1cccc(CNC(=O)c2cc3c(c(-c4cccc(-c5ccncc5)c4)n2)[C@@H](CCO)N([S@](=O)C(C)(C)C)C3)c1 | inactive
C[C@H]1CN([C@@H](C)CO)S(=O)(=O)c2ccc(C#Cc3ccccc3F)cc2O[C@H]1CN(C)C(=O)c1ccc2c(c1)OCO2 | inactive
CCCNC(=O)c1cc2c(c(-c3cccc(-c4cc5ccccc5o4)c3)n1)[C@H](CCO)N(C(=O)NC(C)C)C2 | inactive
O=C(c1ccccc1F)N1CC(=O)N2[C@H](C1)[C@@H](c1ccc(-c3ccc(F)cc3)cc1)[C@@H]2CO | inactive
C/C=C/c1ccc([C@H]2[C@@H](CO)N(CC3CCCC3)C23CN(C(=O)CC2CC2)C3)cc1 | inactive
COc1ccccc1CN1C[C@@H]2N[C@H](C1)C2c1ccc(-c2ccncc2)cc1 (some centres undefined) | inactive
COc1cccc(CN2[C@@H]3CNC[C@H]2[C@H]3c2ccc(-c3ccccc3OC)cc2)c1 | inactive
COc1ccccc1-c1ccc([C@@H]2[C@@H](C#N)N[C@@H]2CO)cc1 | inactive
Cc1ccccc1S(=O)(=O)N1C[C@@H]2N[C@H](C1)C2c1ccc(-c2ccc(C#N)cc2)cc1 (some centres undefined) | inactive
CCCC(=O)N1CCC2(CC1)CN(Cc1cccnc1)[C@@H](CO)c1[nH]c3cc(OC)ccc3c12 | inactive
CCC(=O)N1CC2(C1)CN(S(=O)(=O)c1ccccc1)[C@@H](CO)c1[nH]c3cc(OC)ccc3c12 | inactive
CS(=O)(=O)N1[C@H](C#N)[C@H](c2ccccc2-c2ccc(F)cc2)[C@H]1CO | inactive
COc1ccc(S(=O)(=O)Nc2ccc3c(c2)CC(=O)N([C@H](C)CO)C[C@H](C)[C@H](CN(C)S(=O)(=O)c2ccc(C)cc2)O3)cc1 | inactive
N#C[C@@H]1[C@H](c2ccccc2C2=CCCCC2)[C@@H](CO)N1C(=O)c1cccc(F)c1 | inactive
COc1cccc(-c2ccc(C3[C@@H]4CN(C(=O)C5CC5)C[C@H]3N4)cc2)c1 (some centres undefined) | inactive
O=C(Nc1ccc(C(F)(F)F)cc1)N1C[C@@H]2N[C@H](C1)C2c1ccc(-c2cccnc2)cc1 (some centres undefined) | inactive
COc1ccc(-c2ccc(C3[C@H]4CNC[C@@H]3N4C(=O)Nc3ccc(C(F)(F)F)cc3)cc2)cc1 (some centres undefined) | inactive
O=C(c1cnccn1)N1CC(=O)N2[C@@H](CO)[C@@H](c3ccc(C#CCc4ccccc4)cc3)[C@@H]2C1 | inactive
CCC(=O)N1CC2(C1)CN(Cc1cc(F)ccc1F)[C@H](CO)c1[nH]c3cc(OC)ccc3c12 | inactive
CC(C)(C)[S@@](=O)N1Cc2cc(C(=O)N3CCc4ccccc4C3)nc(-c3cccc(-c4ccncc4)c3)c2[C@H]1CCO | inactive
C[C@H]1CN([C@@H](C)CO)C(=O)CCCn2nncc2CO[C@H]1CN(C)C(=O)Nc1ccc(N2CCCCC2)cc1 | inactive
C[C@@H]1CN([C@H](C)CO)C(=O)c2cc(/C=C/c3ccccc3)cnc2O[C@H]1CN(C)C(=O)NC1CCCCC1 | inactive
CN(C)CC#Cc1ccc([C@@H]2[C@H](CO)N3C(=O)CN(C(=O)Cc4cccnc4)C[C@@H]23)cc1 | inactive

SMILES | outcome
COCC(=O)Nc1ccc2c(c1)C(=O)N(C)C[C@H](OC)[C@H](C)CN(Cc1cccc(F)c1)[C@@H](C)CO2 | inactive
C[C@@H]1CN([C@H](C)CO)C(=O)c2cccc(NC(=O)c3nc4ccccc4s3)c2O[C@H]1CN(C)C(=O)Nc1ccc(C(F)(F)F)cc1 | inactive
CCCNC(=O)N1CCC2(CC1)CN(Cc1ccc(F)cc1)[C@@H](CO)c1[nH]c3cc(OC)ccc3c12 | inactive
CO[C@@H]1CN(C)C(=O)c2ccc(NC(=O)c3nc4ccccc4s3)cc2OC[C@@H](C)N(Cc2ccccc2)C[C@H]1C | inactive
COc1ccc(-c2ccc(C3[C@H]4CNC[C@@H]3N4S(=O)(=O)c3cccc(OC)c3)cc2)cc1 (some centres undefined) | inactive
COc1cc(CN2[C@@H]3CNC[C@H]2C3c2ccc(-c3ccccc3)cc2)cc(OC)c1 (some centres undefined) | inactive
CCC(=O)N1CC2(C1)CN(Cc1cccc(Cl)c1)[C@H](CO)c1[nH]c3cc(OC)ccc3c12 | inactive
C[C@@H]1CN([C@H](C)CO)C(=O)c2cccc(NS(=O)(=O)c3cccs3)c2O[C@H]1CN(C)Cc1ccc(C(F)(F)F)cc1 | inactive
COc1ccc(C#Cc2ccc3c(c2)O[C@H](CN(C)C(=O)Nc2cccc(OC)c2)[C@H](C)CN([C@@H](C)CO)S3(=O)=O)cc1 | inactive
CC(C)(C)[S@](=O)N1Cc2cc(C(=O)NC3CCC3)nc(-c3cccc(Br)c3)c2[C@@H]1CCO | inactive
COc1ccc(S(=O)(=O)N(C)C[C@@H]2OCc3ccccc3-c3c(n(C)c4ccccc34)C(=O)N([C@@H](C)CO)C[C@@H]2C)cc1 | inactive
COc1ccc2c3c(n(C)c2c1)[C@H](CO)N(C(=O)c1cccc(F)c1)CC31CN(C(=O)c2cccc(F)c2)C1 | inactive
CO[C@@H]1CN(C)C(=O)c2ccc(NC(=O)c3cc(C)on3)cc2OC[C@@H](C)N(S(=O)(=O)c2cccc(C)c2)C[C@H]1C | inactive
CCC(=O)N1CCC2(CC1)CN(Cc1cccc(OC)c1)[C@@H](CO)c1[nH]c3cc(OC)ccc3c12 | inactive
C[C@@H]1CN([C@H](C)CO)C(=O)c2c(c3ccccc3n2C)-c2ccccc2CO[C@@H]1CN(C)C(=O)c1cc(Cl)cc(Cl)c1 | inactive
COc1ccc(CN2C[C@H](C)[C@@H](OC)CN(C)C(=O)c3cc(NC(=O)c4nc5ccccc5s4)ccc3OC[C@@H]2C)cc1 | inactive
CCCNC(=O)Nc1ccc2c(c1)C(=O)N(C)C[C@H](OC)[C@@H](C)CN(C(=O)C1CCOCC1)[C@@H](C)CO2 | inactive
C/C=C/c1ccc2c(c1)[C@H]1[C@H](CCN1S(=O)(=O)c1cccc(F)c1)[C@@H](CO)N2 | inactive
C/C=C/c1ccc(C2[C@H]3CNC[C@@H]2N3Cc2cc(F)ccc2F)cc1 (some centres undefined) | inactive
C[C@@H]1CN([C@@H](C)CO)S(=O)(=O)c2ccc(/C=C/c3ccccc3)cc2O[C@H]1CN(C)C(=O)c1ccc2c(c1)OCO2 | inactive
C/C=C/c1ccc2c(c1)[C@H]1[C@H](CCN1C(=O)c1ccc3c(c1)OCO3)[C@H](CO)N2 | inactive
C[C@@H]1CN([C@@H](C)CO)C(=O)c2cc(NC(=O)Nc3ccccc3)ccc2O[C@@H]1CN(C)C(=O)Nc1cccc2ccccc12 | inactive
COc1ccc2c3c([nH]c2c1)[C@@H](CO)N(Cc1ccccc1Cl)CC31CCN(C(=O)C2CC2)CC1 | inactive
